Source: PubChem BioAssay
This is a sample that favours compounds with a hit; in the whole collection about 12% have one here.
WT yeast gro inh – growth inhibition of WT strain, primary screen, mitochondrial fusion inhibitor project, WT and mutant strains, chemical genetic. mitochondrial fusion phenotypic screen. inhibition, % at 10 µM. 190,000 compounds, 2.1% hits. AID 1362, 2008; in the data active means inhibition above about 58%; tested in S. cerevisiae
KCC2 mod – KCC2 cotransporter modulators, thallium flux, primary screen, cell-based, HEK293 KCC2, FluoZin-2 fluorescence, MLSMR; AID 1456, 2008; B-score of Tl+ flux slope (higher = more flux/activation; lower = inhibition) at 10 µM; 190,000 compounds, 2.2% hits; KCC2 cells, thallium flux FluoZin-2 fluorescence; Solute carrier family 12 member 5 (Homo sapiens), Q9H2X9;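 active means thallium flux slope and its plate-corrected score both differing from the plate sample mean at a set confidence after two filtering rounds, in either direction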;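 further: slope of fluorescence scaled to starting intensity during 10 to 20 s after thallium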
Target sequence (Q9H2X9 whole entry, looked up): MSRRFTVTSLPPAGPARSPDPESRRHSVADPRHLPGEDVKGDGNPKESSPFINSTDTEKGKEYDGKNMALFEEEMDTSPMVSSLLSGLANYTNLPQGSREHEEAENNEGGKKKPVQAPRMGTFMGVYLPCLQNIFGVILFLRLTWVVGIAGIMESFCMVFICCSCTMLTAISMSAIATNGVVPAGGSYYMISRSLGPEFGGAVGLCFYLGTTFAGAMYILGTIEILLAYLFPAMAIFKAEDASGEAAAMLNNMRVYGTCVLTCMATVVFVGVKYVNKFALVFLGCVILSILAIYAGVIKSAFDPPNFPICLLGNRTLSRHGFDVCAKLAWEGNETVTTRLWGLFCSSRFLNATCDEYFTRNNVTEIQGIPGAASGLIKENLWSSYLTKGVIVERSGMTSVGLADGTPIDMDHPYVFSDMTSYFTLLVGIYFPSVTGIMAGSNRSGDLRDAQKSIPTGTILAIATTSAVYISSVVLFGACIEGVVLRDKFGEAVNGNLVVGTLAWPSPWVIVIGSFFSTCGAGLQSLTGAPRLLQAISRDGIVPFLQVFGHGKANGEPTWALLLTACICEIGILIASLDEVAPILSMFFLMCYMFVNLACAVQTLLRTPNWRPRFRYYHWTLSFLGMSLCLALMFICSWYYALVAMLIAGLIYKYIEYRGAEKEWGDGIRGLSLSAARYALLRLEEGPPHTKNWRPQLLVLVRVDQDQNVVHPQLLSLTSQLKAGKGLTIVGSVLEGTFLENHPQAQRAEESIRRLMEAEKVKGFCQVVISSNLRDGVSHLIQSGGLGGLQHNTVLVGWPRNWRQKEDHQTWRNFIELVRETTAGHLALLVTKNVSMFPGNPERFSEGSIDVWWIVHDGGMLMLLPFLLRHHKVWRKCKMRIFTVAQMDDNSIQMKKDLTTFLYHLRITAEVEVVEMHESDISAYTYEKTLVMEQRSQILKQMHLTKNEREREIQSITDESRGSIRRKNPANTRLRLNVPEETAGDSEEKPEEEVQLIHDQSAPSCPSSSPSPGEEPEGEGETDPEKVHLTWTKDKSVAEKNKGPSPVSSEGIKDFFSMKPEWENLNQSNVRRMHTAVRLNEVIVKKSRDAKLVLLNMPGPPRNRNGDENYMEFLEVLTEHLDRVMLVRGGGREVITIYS
ROMK primary – ROMK potassium channel modulators, primary screen, cell-based, thallium flux, MLSMR library; ATP-sensitive inward rectifier potassium channel 1 (Homo sapiens), P48048; Tet-inducible ROMK, thallium flux fluorescence; actives lie on both sides; B-score at 10 µM; 130,000 compounds, 2% hits;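 active means signal ratio slope over the read window, or its plate-corrected B-score, at least 3 SD from the plate mean, either direction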;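 further: B-score of the F/F0 ratio slope over 7 to 12 s after thallium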
INS promoter inh – inhibitors of insulin promoter-driven GFP, primary screen, imaging, TRM-6 cells (human fetal islet line), eGFP reporter, cell count | reporter expression induced with tamoxifen | inhibition, % at 2 µM | 130,000 compounds, 0.9% hits;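 active means inhibition above the mean plus 3 SD, with well images judged a real hit on visual review, cut at about 60% in these data, passing the limit was not always enough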
Ins promoter up – insulin promoter activators in MIN6 cells, imaging, high-content screening, mouse beta cells; 190,000 compounds, 0.3% hits; z-score at 5 µM; AID 1625, 2009; MIN6 insulin promoter-GFP reporter; stronger effect = higher value;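 active means z-score above 3 at 5 µM with at least 500 cells counted in the well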
Lmaj promast – Leishmania major promastigote growth inhibition, primary screen. Leishmania major promastigotes, resazurin fluorescence viability. inhibition, % at 10 µM. 200,000 compounds, 9% hits; in the data active means inhibition above about 50%;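 further: promastigotes grown with compound for 44 hours at 28 °C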
Numbers without * were called inactive; i = inactive; ? = inconclusive; / = not tested or not shown.

SMILES	WT yeast gro inh	KCC2 mod	ROMK primary	INS promoter inh	Ins promoter up	Lmaj promast
CC(=O)N/C(=C\c1cccc([N+](=O)[O-])c1)C(=O)NC1CCCCC1	-19.7	2.1	0.0306	21.6	0.63	51.4*
COc1ccc(-c2c(C#N)c(N)nc3sc(C(=O)c4ccccc4)c(N)c23)cc1	25.1	-2.54	-1.73	41.2	-0.47	7.2
COc1ccc(NC(=S)N2CCN(CCN=CC3=C(O)CC(c4ccccc4)CC3=O)CC2)cc1 (stereo not drawn)	-2.9	-0.0641	/	10.8	0.75	53.3*
O=C1CN(C(=O)/C=C/c2ccc(Cl)cc2Cl)CCN1	0.8	0.0614	0.926	57.1	0.41	-0.6
Cn1nccc1C(=O)N1CCc2ccccc21	-14.7	0.809	0.136	?	/	-7.4
CCOC(=O)c1ccc(NC(=O)CN2CCN(c3ccccc3)CC2)cc1	-1.9	-0.867	-0.773	38.9	-0.75	92.4*
Cc1oc2c(CN(C)C)c(O)ccc2c(=O)c1-c1ccc2ccccc2n1	10.4	/	-0.0713	/	0.18	76.3*
COc1ccc(-n2nc([N+](=O)[O-])c(=NCCc3ccc(OC)c(OC)c3)n2O)cc1	5.1	-0.22	-0.816	20.7	-0.76	93.8*
CC(C)(C)Sc1ccc2nc3c(n2c1)CCCC3	51.3	-0.842	-0.0227	42.9	-0.32	15.6
COc1ccc(CN(C)CC(=O)NC(=O)NCc2ccccc2)cc1OC	-4.7	4.96*	/	6.7	-0.61	31.8
O=C(c1ccccc1F)N1CCN(c2ccc([N+](=O)[O-])c3cccnc23)CC1	-18.2	-1.59	-3.07	/	-0.85	63.4*
Cc1ccc(OCCN2CCN(C)CC2)c([N+](=O)[O-])c1	-8.2	0.295	-0.545	-39.5	0.29	95.1*
CN(C)CCn1c(C(=O)Nc2ccccc2)cc2ccccc21	-14.8	/	/	/	-0.62	12.4
O=C(C[n+]1cn(C(F)F)c2ccccc21)c1ccc(OC(F)F)cc1	71.0*	-0.404	/	/	0.48	-4.7
CCOC(=O)C1=CN(c2cccc(F)c2)C=C(C(=O)OCC)C1c1cc(OC)c(O)c([N+](=O)[O-])c1	87.8*	/	/	0.0	0.05	-9.0
COc1ccc(-c2oc3ccccc3c(=O)c2OCC(=O)O)cc1	7.2	-0.0998	1.78	/	-0.35	-3.2
Cc1cc(S(=O)(=O)N(Cc2ccccc2F)C2CC2)ccc1-n1cnnn1	17.5	/	-0.63	-61.0	-0.62	99.5*
COc1ccc2c(c1)C(C1C(=O)CCCC1=O)c1ccccc1O2 (stereo not drawn)	30.9	-0.0868	/	-70.0	-0.12	-3.9
Cc1cccc(NC(=O)CSc2nnc(-c3ccco3)c(-c3ccco3)n2)c1C	5.4	-0.619	/	10.5	0.42	87.0*
O=C(NNc1ccc(C(F)(F)F)cc1[N+](=O)[O-])c1ccc(NS(=O)(=O)c2ccc(F)cc2)cc1	8.1	0.162	-1.43	40.5	-1.48	51.8*
O=S(=O)(c1ccccc1)N1CCN(Cc2ccccc2C(F)(F)F)CC1	26.6	0.896	-0.495	-105.6	-0.17	92.0*
COC(=O)C1=C(NC(=O)c2ccccc2[N+](=O)[O-])CCS1	-46.8	0.513	0.0521	-11.8	0.33	5.2
O=C(CCl)Nc1ccccc1C(=O)Nc1ccc2c(c1)OCO2	/	-0.129	/	/	0.31	/
Cc1ccc(S(=O)(=O)N2CCN(S(=O)(=O)c3ccc(C)cc3)C2c2ccccc2)cc1	16.4	/	-0.0149	-50.0	-1.42	19.0
N#Cc1ccccc1NC(=O)CSc1nnc(-c2ccc(F)cc2)n1-c1ccccc1	-11.6	-0.375	-0.453	-25.7	/	3.3
SMILES	WT yeast gro inh	KCC2 mod	ROMK primary	INS promoter inh	Ins promoter up	Lmaj promast
O=C(CNC(=O)c1ccc(Br)cc1)NCC(=O)OCC(=O)c1ccccc1	-5.0	-0.342	0.117	-42.9	-0.35	-0.3
Cc1csc(NC(=O)CSc2nnc(-c3ccccn3)n2-c2ccc(C)c(C)c2)n1	-4.3	-1.06	/	/	-1.4	68.5*
CCCC(=O)Nc1nc2nc(-c3ccccc3)cc(-c3ccccc3)n2n1	-32.7	-1.36	/	15.8	-1.71	-4.9
c1cncc(CNc2cccc(-c3nc4ccccc4[nH]3)c2)c1	-1.4	-1.37	0.786	31.0	-0.32	67.4*
Cc1cc(N2C3CCC2CC(O)(c2ccc(F)cc2)C3)nc(-c2ccccc2)n1 (stereo not drawn)	27.9	/	0.363	35.7	1.28	58.1*
CC(C)C(=O)NC(Nc1ccccc1F)C(Cl)(Cl)Cl (stereo not drawn)	-0.3	i	/	3.5	-0.11	4.5
CC(/C=N/Nc1nnc(C)c(=O)[nH]1)=C\c1ccccc1	-3.8	-1.06	-0.0591	/	-0.15	5.0
Cc1cc(C)c(S(=O)(=O)c2ccccc2C)c(OCC(C)(C)C)n1	32.3	/	/	-32.1	/	95.9*
Brc1ccccc1OCCCN1CCOCC1	3.0	0.439	/	37.8	0.12	71.9*
O=C(CSc1nnc(NC(=O)c2ccc3c(c2)OCO3)s1)NCc1ccco1	-10.8	1.28	0.13	/	-0.37	-2.3
CCOC(=O)C1CCN(Cc2cnc(Oc3ccc(N)cc3)s2)CC1	-2.0	/	/	-33.3	0.91	84.4*
O=C(Nc1ccccc1Cl)c1ccccc1Oc1ccc(C(F)(F)F)cc1[N+](=O)[O-]	83.2*	-0.873	/	13.8	-0.31	79.4*
CC(C)C(C)NC(=O)COc1ccc(S(=O)(=O)N2CCOCC2)cc1[N+](=O)[O-] (stereo not drawn)	-14.4	1.05	-0.0167	-20.7	-0.03	49.4
CCc1nnc(NC(=O)CSc2nnc(-c3ccco3)n2C)s1	-12.2	-0.678	/	-20.6	0.04	-8.8
N#Cc1ccc(C(=O)OCC(=O)Nc2ccc(S(N)(=O)=O)cc2)cc1	/	2.23	/	/	-0.41	/
COc1ccc(-n2c(N)c(C(=O)Nc3c(C)n(C)n(-c4ccccc4)c3=O)c3nc4ccccc4nc32)cc1	/	-1.16	/	/	/	/
CCOc1ccc(-c2nc(-c3cccnc3)no2)cc1OCC	6.4	1.01	-0.254	/	-1.23	80.5*
CCN1CCN(c2nc(-c3ccccc3)nc3ccccc23)CC1	-9.8	1.54	/	24.2	0.03	16.0
Cc1ccccc1NC(=O)CSc1nc(N)c2c3c(sc2n1)CSC(C)(C)C3	16.4	0.17	/	/	/	13.9
Cc1ccc(SCCNS(=O)(=O)c2ccc(F)cc2)cc1	45.7	/	/	-90.9	0.2	52.6*
CCCCNC(=O)Nc1cc(C(F)(F)F)c[nH]c1=O	-1.1	/	/	/	1.63	4.3
Cc1ccc(NS(=O)(=O)c2cc(C(=O)N3CCOCC3)ccc2C)cc1	10.9	/	-0.00164	33.3	0.52	-6.8
COc1ccc([N+](=O)[O-])cc1NC(=O)CC(c1ccccc1)c1ccccc1	3.7	0.0761	-0.27	-192.9	-0.07	2.1
